# Tb PYK inh = inhibitors of Trypanosoma brucei pyruvate kinase | Q57TT1 | TbPYK enzyme, Kinase-Glo Plus ATP luminescence, 45 min | Potency, µM (series often up to 76.8 µM), inactives show top-dose activity, negative = inhibition, most hits filed as inhibitors | 0.12% of 410,000 active | AID 624173; also: nearly all actives have a fitted effect of over 50% in size
#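 TbPYK + substrate in 50 mM TEA pH 7.2, 100 mM KCl, 10 mM MgCl2, 0.05% BSA, 0.01% Tween-20; cpd pinned; ADP 130 uM final; 45 min RT; Kinase-Glo Plus 10 min; luminescence endpoint.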
# RE007 growth inh = less growth of the S. pombe RE007 Vpr strain. S. pombe RE007 Vpr strain, BacTiter-Glo ATP luminescence, 24 h. Potency, µM (highest dose often 92.2 µM), without a hit: at the highest dose activity change, negative = less growth, usual class: inhibitors. 0.21% of 360,000 active. AID 651644; active = well fitted falling curve with a large enough effect; inconclusive = small, poorly fitted or top-dose-only effect; inactive = no such curve, though single readings can be large or run the other way; also: nearly all actives have a fitted effect of over 50% in size
#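 Fission yeast strain RE007, carrying one chromosomally integrated HIV-1 vpr copy, was seeded at OD 0.01 in PMG+AL medium with 23 nL pinned compound. After 24 h at 30 °C and 99% humidity, viability was read by BacTiter-Glo luminescence.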
# Sm TGR inh = S. mansoni TGR enzyme inhibition | AID 485364 | Potency, µM (top dose mostly 114 µM), for inactives: at the top dose activity change, negative = inhibition, actives largely listed as inhibitors | purified TGR, DTNB reduction, TNB absorbance 405 nm | Q962Y6 | 3% of 360,000 active; also: nearly all actives have a fitted effect of over 60% in size
#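 TGR 20 nM + NADPH 100 uM (dispensed conc.), cpd preinc 15 min RT; start with NADPH (500 uM addition) then DTNB (15 mM addition). Kinetic TNB absorbance, 405 nm filter. Four-parameter Hill fit across titration.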
# LmPK inhibitor = inhibitors of Leishmania mexicana pyruvate kinase; Q27686; purified LmPK, Kinase-Glo ATP luminescence, 1 h; Potency, µM (series often up to 57.5 µM), for inactives: top-dose activity change, negative = inhibition, usual class: inhibitors; 0.37% of 290,000 active; AID 1721
# Target sequence (Q27686 whole entry, looked up): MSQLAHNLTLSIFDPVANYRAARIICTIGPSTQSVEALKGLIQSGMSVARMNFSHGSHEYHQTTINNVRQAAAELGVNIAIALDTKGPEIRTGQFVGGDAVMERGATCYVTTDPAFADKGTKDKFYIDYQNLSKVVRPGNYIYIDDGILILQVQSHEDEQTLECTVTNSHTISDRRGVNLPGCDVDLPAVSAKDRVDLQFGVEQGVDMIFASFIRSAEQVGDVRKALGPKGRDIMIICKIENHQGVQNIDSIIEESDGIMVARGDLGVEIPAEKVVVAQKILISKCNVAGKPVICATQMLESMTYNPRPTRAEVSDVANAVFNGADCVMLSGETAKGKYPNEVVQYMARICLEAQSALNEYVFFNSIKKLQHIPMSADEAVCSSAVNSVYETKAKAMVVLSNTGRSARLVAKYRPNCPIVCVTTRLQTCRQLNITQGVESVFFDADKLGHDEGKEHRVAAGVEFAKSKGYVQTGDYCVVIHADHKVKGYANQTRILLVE
#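 qHTS format; LmPK 0.1 nM; substrates PEP 0.5 mM and ADP 0.1 mM. One-hour room-temperature incubation, then coupled luciferase luminescence; 0.5 nM enzyme wells mark activation.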
# Active calls of the source: *; ? = inconclusive; / = not tested or not shown; [ ] = dose if it differs, or a comment. Sampled rows, rich in hits. Any-hit rate of the full collection: about 3%. Unless noted, calls follow the shape of the dose curve; as a rule, active = well fitted curve in the direction sought with a large enough effect; inconclusive = small, poorly fitted or top-dose-only effect, or another doubt; inactive = no such curve, though single readings can be large; an effect the other way counts as inactive or inconclusive. % is scaled to controls: 0 for no effect and ±100 for the full control effect; potency is read from the fitted curve at half-maximal effect.
SMILES,Tb PYK inh,RE007 growth inh,Sm TGR inh,LmPK inhibitor
CSc1ccccc1OCc1cc(C(=O)N(C)Cc2ccc(C)o2)no1,?,-20.0%,7.94µM*,-0.4%
CC1(C)CC(=O)c2cc(-c3nc(-c4ccc(F)cc4)cs3)c(=O)[nH]c2C1,-0.7%,/,3.5%,/
C[C@H]1CNC(=O)c2c(C(=O)N[C@@H](Cc3c[nH]c4ccccc34)C(=O)OC(C)(C)C)ncn21,-1.2%,10.9%,/,/
Cc1ccc2nc(N(CCN3CCOCC3)C(=O)CCS(=O)(=O)c3ccccc3)sc2c1,-0.8%,2.3%,-21.2%,/
COC(=O)[C@]1(CC(C)C)N[C@H](c2ccc(-c3ccc(F)cc3)c(OC)c2)[C@@H]2C(=O)N(C)C(=O)[C@@H]21,-10.3%,-5.9%,20µM*,/
COc1ccccc1N(CC(=O)NCCSCc1ccco1)S(=O)(=O)c1ccccc1,-8.2%,-9.6%,50.1µM*,1.6%
CCOc1ccc(Nc2c(S(=O)(=O)c3ccc(Cl)cc3)cnc3ccc(OC)cc23)cc1,1.6%,/,10.6%,/
Cc1ccc(/C=C/c2nnc(-c3cccs3)o2)cc1,1.2%,-5.5%,0.4%,-11.7%
COCC(=O)N1CCC2(CC1)CN(c1cccc(-c3ccccc3)c1)C2,-12.7%,/,/,/
CSCC[C@H](NC(=O)N1CCn2c1nc1ccccc12)C(=O)NCc1ccco1,-2.8%,1.8%,?,6.2%
Cc1ccc(-c2n[nH]c(=S)n2/N=C/c2ccc(C)o2)cc1,2.51µM*,7.5%,-3.6%,-12.9%
Cc1ccsc1C(=O)N/N=C/c1ccc2c(c1)OCO2,?,?,-0.4%,11.2µM*
O=C(OCC(=O)N1c2ccccc2Sc2ccccc21)C1CC(=O)N(Cc2ccco2)C1 (stereo not given),-0.2%,5.9%,28.2µM*,5.4%
CN(C(=O)/C=C/c1ccc([N+](=O)[O-])s1)c1ccccc1,-5.2%,-26.4%,11.2µM*,0.9%
Cc1csc(NC(=O)C2CC(=O)N(Cc3ccco3)C2)n1 (stereo not given),-1.6%,-3.4%,44.7µM*,-3.2%
Cc1ccc2oc(-c3cccc(NC(=S)NC(=O)/C=C/c4ccco4)c3)nc2c1,-8.7%,1.8%,-25.9%,0.9%
CC(=O)c1sc(N/N=C2\CC3CC2C(C)C3(C)C)nc1C (stereo not given),-19.4%,6.2%,1.58µM*,6.5%
COCCCN(C(=O)c1ccco1)c1nc(-c2cc(OC)ccc2OC)cs1,3.7%,11.2%,89.1µM*,5.5%
O=C(O)CN1C(=O)/C(=C\C(Br)=C\c2ccccc2)SC1=S,-5.2%,7.3%,20µM*,9.3%
Cc1ccc(C)c(CN2C(=O)c3ccccc3S(=O)c3ccc(C(=O)NCCc4ccc(Cl)cc4)cc32)c1 (stereo not given),5.8%,/,0.4%,/
O=C(Nc1ccccc1)OCCc1ccccc1,1.5%,-13.7%,/,/
Cc1ccc(OCC(=O)N/N=C/c2ccco2)cc1,-9.7%,25.1%,-14.0%,-2.2%
Cc1ccc(/C=N/n2c(-c3ccccn3)n[nH]c2=S)o1,?,9.8%,44.7µM*,9.2%
Cc1cc(NS(=O)(=O)c2ccc(NC(=S)NC(=O)c3cccnc3)cc2)no1,2.9%,?,0.0%,4.7%
CN(C(=O)C=Cc1ccco1)c1ccccc1,-3.4%,-23.8%,/,/
SMILES,Tb PYK inh,RE007 growth inh,Sm TGR inh,LmPK inhibitor
Cc1ccc(NC(=O)c2cc(N3C(=O)C=CC3=O)ccc2N2CCOCC2)cc1Cl,0.0%,7.94µM*,0.708µM*,18.3%
COc1cccc(C2C(C(=O)Nc3ccccc3OC)=C(C)Nc3nc(-c4ccco4)nn32)c1 (stereo not given),0.3%,/,-31.5%,/
COc1cc(C(=O)N2CCCCC2c2cc(C(=O)Nc3ccccc3)no2)cc(OC)c1C (stereo not given),2.8%,3.3%[18.4 µM],/,/
O=C(/C=C/c1ccco1)N(Cc1ccc(Cl)cc1)C1CCS(=O)(=O)C1 (stereo not given),-3.1%,16.6%,3.16µM*,-4.3%
Cc1ccc(-c2cc(C(=O)Nc3cccnc3)c3ccccc3n2)o1,?,1.2%,-16.7%[11.4 µM],-8.7%
Cc1ccccc1OCc1nc2ccccc2[nH]1,-2.4%,?,10.4%,17.8µM*
CN(C)C(=S)SSC(=S)N(C)C,4.47µM*,3.16µM*,-33.4%,0.9%
Nc1nc2ccc([N+](=O)[O-])cc2s1,3.1%[157 µM],/,/,/
CCOC(=O)C1CCN(C2CC(=O)N(c3ccc(OCC)cc3)C2=O)CC1 (stereo not given),4.3%,17.8µM*,50.1µM*,0.9%
COc1cc(/C=N/Nc2cccc(C)c2)cc(Br)c1O,-12.1%,265.5%,44.7µM*,1.1%
O=C(NCC1CC1)c1csc([C@@H]2O[C@H](CO)[C@H](O)[C@H](O)[C@H]2O)n1,-9.9%,7.3%[18.4 µM],/,/
CN(Cc1ccc(Cl)c(Cl)c1)C(C(=O)NCc1ccccc1)c1ccco1 (stereo not given),/,-7.7%,/,/
COc1cc2c(cc1OC)[C@@H](Cc1cc(OC)c(OC)c(OC)c1)[N@+](C)(CCCOC(=O)CC/C=C/CCC(=O)OCCC[N@+]1(C)CCc3cc(OC)c(OC)cc3[C@H]1Cc1cc(OC)c(OC)c(OC)c1)CC2,-1.0%,/,/,/
O=C(c1cc(-c2ccco2)nc2ccccc12)N1CCCC(C(F)(F)F)C1 (stereo not given),0.6%,-14.0%,35.5µM*,/
CCn1c(=O)c2sccc2n2c(CCC(=O)NCc3ccc(Cl)cc3)nnc12,-8.4%,/,21.9%,/
CCOC(=O)C1CCCN(C2CC(=O)N(c3ccc(N4C(=O)CC(N5CCCC(C(=O)OCC)C5)C4=O)cc3)C2=O)C1 (stereo not given),0.3%,1.1%,20µM*,0.3%
O=C1NC(=O)/C(=C/c2ccc(N3CCOCC3)o2)N1,-10.0%,-0.2%,11.2µM*,3.2%
O=C1/C(=C/N(C(=O)c2ccco2)c2ccc(Cl)cc2)Sc2ccccc21,-17.0%,?,39.8µM*,?
CCC(=O)N1c2ccc(S(=O)(=O)CCC(=O)N3CCN(c4ccc(F)cc4)CC3)cc2CC1C (stereo not given),0.1%,/,5.62µM*,/
CCOc1ccc(CNC(=O)c2ccccc2NC(=O)c2nsc3ccccc23)cc1,4.4%,/,1.0%,/
O=C(N/N=C/C(Cl)=C/c1ccccc1)c1ccccn1,1.3%,-19.3%,/,?
Cc1cc(NC(=O)CCc2ccc(-c3ccccc3)o2)no1,-2.2%,6.3%,-67.5%,-7.9%
C=CCn1c(-c2cccn(Cc3ccccc3)c2=O)n[nH]c1=S,?,8.3%,11.6%,2.4%
CCN1C(=O)[C@H]2[C@@H](c3ccc(-c4ccc5c(c4)OCO5)c(OC)c3)N[C@@](CC(C)C)(C(=O)OC)[C@H]2C1=O,-1.3%,-6.2%,50.1µM*,/
CCc1ccc(N2C(=O)CC(N3CCC(C(=O)OC)CC3)C2=O)cc1 (stereo not given),1.0%,10µM*,56.2µM*,-4.3%
C=CCc1cc(C)ccc1OCCCC(C(=O)OCC)C(=O)OCC,0.5%,3.3%,2.1%,-0.3%
